Source: PubChem (National Center for Advancing Translational Sciences (NCATS))
HTT-AS act: activates huntingtin-antisense promoter activity; HEK293 HTT-AS promoter firefly luciferase reporter, 24 h; response scale: percent change from vehicle, -100% = no light; AID 1508624; Potency, µM (doses to about 57.5 µM), for inactives: at the top dose activity change, positive = activation, usual class: activators; actives 0.24% (n = 48,000); note: potency is the fitted concentration of half-maximal effect; nearly all actives have a fitted effect of over 55% in size
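HEK293 luciferase promoter-reporter cells (2,500/well) plated 24 h, then compounds added at up to 57.5 uM final for 24 h at 37 °C. Firefly luminescence by Dual-Glo, normalized to vehicle (0%) and zero RLU (-100%).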
GALC G270D act: raises human GALC G270D mutant activity in cells | P54803 | 145M-Twi-hGALC-G270D cells (Twitcher mouse brain line with human GALC G270D), HMU-beta-Gal fluorescence, 48 h | Potency, µM (doses to about 57.5 µM), most hits filed as activators | actives 0.1% (n = 45,000) | AID 1159614; note: potency is the fitted concentration of half-maximal effect; 0% is about no effect; nearly all actives have a fitted effect of over 65% in size
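Fluorescence readout: HMU-β-gal cleavage by mutant GALC (0.1 mM final, citrate/phosphate pH 5.2 with 1 mg/mL taurocholate), stopped with carbonate/bicarbonate plus Triton X-100. Cells: murine Twitcher 145M-Twi expressing human G270D GALC; qHTS for activators.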
B2AR arrestin ag: agonists recruiting beta-arrestin to human beta2-adrenergic receptor | AID 1347077 | 44,000 tested, under 10 active | P07550 | Potency, µM (series often up to 46.1 µM), actives largely listed as activators | HTLA Tango cells, beta-arrestin recruitment, luciferase luminescence, 18 h;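 note: potency is the fitted concentration of half-maximal effect; 0% = DMSO and full agonism = EC100 isoproterenol or metaproterenol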
Target sequence (P07550 whole entry, looked up): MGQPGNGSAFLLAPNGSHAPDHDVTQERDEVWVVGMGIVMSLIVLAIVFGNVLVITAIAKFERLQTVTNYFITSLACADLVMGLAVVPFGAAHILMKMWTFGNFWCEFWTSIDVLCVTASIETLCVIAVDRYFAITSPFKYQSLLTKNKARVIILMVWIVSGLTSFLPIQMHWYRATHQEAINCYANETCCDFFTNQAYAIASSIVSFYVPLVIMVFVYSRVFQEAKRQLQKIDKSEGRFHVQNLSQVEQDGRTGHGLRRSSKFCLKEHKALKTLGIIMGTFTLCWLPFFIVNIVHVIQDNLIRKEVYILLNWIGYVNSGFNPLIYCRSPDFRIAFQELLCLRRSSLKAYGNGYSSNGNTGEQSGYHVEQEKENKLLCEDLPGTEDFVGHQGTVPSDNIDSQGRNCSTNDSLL
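Receptor–beta-arrestin recruitment read by tTA-responsive luciferase: compound titrations (up to 46 µM) incubated 18 h with Tango cells, then luminescent substrate 15 min at room temperature. Concentration-response fits classified by r2, efficacy and activity.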
FH mod: Identification of activators of human fumarate hydratase by quantitative high-throughput screening; Potency, µM (doses to about 79.9 µM), for the others: at the highest dose activity change, negative = inhibition, usual class: inhibitors; Fumarate hydratase, mitochondrial (Homo sapiens), P07954; FH coupled MDH/diaphorase resazurin fluorescence, 15 min; actives 0.22% (n = 54,000); note: potency is the fitted concentration of half-maximal effect; % is set by controls: 0 for no effect and ±100 for the full control effect; the screen sought activators but most active calls are inhibition curves; nearly all actives have a fitted effect of over 45% in size
DRV1 agonist: activates human resolvin D1 receptor GPR32. CHO-K1 GPR32 beta-arrestin PathHunter luminescence, 90 min; zero percent set by DMSO-only wells. activation, % at 76.9 µM. actives 2.5% (n = 48,000);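 active = activation of at least 60% and not above a set upper limit, about 1 call in 100 departs from these limits; inconclusive = activation of 40% to 60%, or above that upper limit; inactive = activation under 40%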; note: 0% is about no effect
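PathHunter beta-arrestin recruitment in CHO-K1 cells stably expressing ProLink-tagged GPR32. Cells were exposed to compound for 90 min at 37 C, then chemiluminescence was read after 1 h detection at ambient temperature; DMSO served as basal control.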
HTT prom inh: HTT promoter inhibition | HEK293 HTT promoter firefly luciferase reporter, 24 h | actives 0.93% (n = 48,000) | Potency, µM (top dose mostly 57.5 µM), for the others: top-dose activity change, negative = inhibition, usual class: inhibitors; note: potency is the fitted concentration of half-maximal effect; nearly all actives have a fitted effect of over 50% in size
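Firefly luciferase readout (Dual-Glo, 10 min RT) after 24 h, 37 °C compound exposure (final up to 57.5 uM) of HEK293 reporter cells cultured 24 h beforehand; PTC124 at 50 uM final as control inhibitor; activity scaled vehicle 0%, zero RLU -100%.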
An asterisk follows results filed as active; i = inactive; ? = inconclusive; · = no result given; [ ] = another dose, or the depositor's remark. The list is not random: actives were taken first. Their share in the collection is about 3.7%. Unless noted, calls come from the whole dose curve; as a rule, active = well fitted curve in the direction sought with a large enough effect; inconclusive = small, poorly fitted or top-dose-only effect, or another doubt; inactive = no such curve, though single readings can be large; an effect the other way counts as inactive or inconclusive.

SMILES	HTT-AS act	GALC G270D act	B2AR arrestin ag	FH mod	DRV1 agonist	HTT prom inh
Cc1cc(Nc2cccc(Cl)c2)nc2ccc(NC(=O)c3cccnc3)cc12	-60%	i	i	?	60*	?
CC(=O)c1ccc(N2CCN(C(=O)Nc3ccc(C(C)C)cc3)CC2)cc1	-58%	i	i	-17%	30	22µM*
Cc1ccc(NC(=O)N2CCC(n3c(C)nc4cccnc43)CC2)c(Cl)c1	-2%	i	i	-3%	1	-4%
N#Cc1ccc2[nH]c(O)c(-c3ccc(CN4CCOCC4)cn3)c2c1	·	·	·	-7%	·	·
C=Cc1ccc(Cn2c(C(=O)O)c(CNCCc3ccco3)c3ccc(C)cc32)cc1	-37%	i	i	-12%	88*	-25%
Cc1ccc(NC(=O)CN2C(=O)COc3ccc(S(=O)(=O)NC4CCCC4)cc32)cc1Cl	-35%	i	i	-20%	106*	-25%
Cc1ccc(NC(=O)Cn2c(=O)oc3cc(S(=O)(=O)N4CCCCC4)ccc32)c(Cl)c1	-46%	i	i	-12%	111*	?
C[C@@H]([C@@H](O)c1ccc(O)cc1)N1CCC(O)(c2ccccc2)CC1	·	·	·	24%	·	·
COc1ccc(NS(=O)(=O)c2ccc3c(c2)[C@H]2C=CC[C@H]2[C@@H](c2ccc(C(=O)O)cc2)N3)cc1	-3%	i	i	35µM*	-10	-3%
Cc1ccc(NC(=O)C(=O)NCc2ccco2)cc1	5µM*	i	i	10%	26	48%
Cc1cc(C)cc(NC(=O)c2ccc3oc(=O)c(S(=O)(=O)c4ccc(F)cc4)cc3c2)c1	-53%	i	i	3%	103*	-12%
CC(C)CCNC(=O)c1c[nH]c2ccc(S(=O)(=O)Nc3cccc(C(F)(F)F)c3)cc2c1=O	-40%	i	i	-19%	-2	?
COc1cc2nc(SCC(=O)Nc3c(C)cc(C)cc3C)n3nc(CCn4c(C)nc5ccccc54)nc3c2cc1OC	-14%	i	i	1%	83*	-21%
Cc1nc2c(-c3ccccc3)c(C)[nH]n2c(=O)c1Cc1ccc(Br)cc1	-65%	i	i	9%	-9	13µM*
CC(=O)c1ccc(N2CCN(C(=O)Nc3cn(CC(C)C)c(=O)c4ccccc34)CC2)cc1	-6%	i	i	13%	-23	2%
Clc1ccc(-c2noc3ncnc(N4CCCCC4)c23)cc1	-26%	i	i	-10%	83*	-29%
CO[C@H]1C[C@@H]2CC[C@@H](C)[C@@](O)(O2)C(=O)C(=O)N2CCCC[C@H]2C(=O)O[C@H]([C@H](C)C[C@@H]2CC[C@@H](OP(C)(C)=O)[C@H](OC)C2)CC(=O)[C@H](C)/C=C(\C)[C@@H](O)[C@@H](OC)C(=O)[C@H](C)C[C@H](C)/C=C/C=C/C=C/1C	·	·	·	-8%[53.3 µM]	·	·
COc1ccc(/C=C(\C#N)c2nc3ccccc3n2C)c(OC)c1	3.5µM*	i	i	?	-2	66%
O=C(NCCc1nc2ccccc2n1Cc1ccc(Cl)cc1)c1ccccc1	-38%	i	i	-4%	81*	-26%
CCOCCn1ccc2c(OCC(=O)Nc3cccc(F)c3)cccc2c1=O	-13%	i	i	-7%	77*	-31%
Cc1cc(C)cc(N(CC(=O)Nc2ccc(C)cc2Cl)S(=O)(=O)c2c(C)[nH]c(=O)[nH]c2=O)c1	5%[11.5 µM]	i	i	-16%	79*	-26%
COc1ccc(Cn2c(C(=O)O)c(CNCCc3cc(OC)ccc3OC)c3ccc(C)cc32)cc1	-44%	i	i	-37%	106*	?
O=C(NCCN1CCC(n2c(=O)[nH]c3ccccc32)CC1)c1cc2cc(F)ccc2[nH]1	·	·	·	-3%	·	·
O=C(CN1C(=O)COc2ccc(Cl)cc21)Nc1cccc(F)c1	-15%	i	i	-1%	-13	?
Cc1ccc([N+](=O)[O-])cc1S(=O)(=O)N(C)N=Cc1cnc2ccc(Br)cn12	-39%	·	·	-3%[53.3 µM]	·	?
CCC(C)NC(=O)c1cc(Sc2cccc(Cl)c2)nc2ccccc12 (stereo unspecified)	-18%	i	i	-16%	20	?
CCOc1ccc(S(=O)(=O)N(C(C)=O)c2ccc3oc(C)c(C(=O)OC)c3c2)cc1	-79%	i	i	?	15	2.5µM*
CCCCOC(=O)c1ccc(NC(=O)c2cc(=O)c3ccccc3o2)cc1	0%	i	i	-13%	-3	-17%
Nc1nc(Cl)nc2c1ncn2[C@@H]1O[C@H](COP(=O)(O)OP(=O)(O)OP(=O)(O)O)C(O)[C@H]1O (stereo partly specified)	·	·	·	-14%[53.3 µM]	·	·
C=CC(=O)N1CCN(C(=O)CNc2cc(I)c(Cl)cc2O)CC1	·	·	·	-7%	·	·
